CYP2C9 inhib = blocks human cytochrome P450 2C9; CYP2C9 Supersomes, luciferin-H conversion, luminescence; inhibition, % at 5 µM; 20% of 96,000 active; AID 777;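 active means blocking of liver enzyme CYP2C9 beyond about 50% at 5 µM, limit read from the data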
Target sequence (P11712 whole entry, looked up): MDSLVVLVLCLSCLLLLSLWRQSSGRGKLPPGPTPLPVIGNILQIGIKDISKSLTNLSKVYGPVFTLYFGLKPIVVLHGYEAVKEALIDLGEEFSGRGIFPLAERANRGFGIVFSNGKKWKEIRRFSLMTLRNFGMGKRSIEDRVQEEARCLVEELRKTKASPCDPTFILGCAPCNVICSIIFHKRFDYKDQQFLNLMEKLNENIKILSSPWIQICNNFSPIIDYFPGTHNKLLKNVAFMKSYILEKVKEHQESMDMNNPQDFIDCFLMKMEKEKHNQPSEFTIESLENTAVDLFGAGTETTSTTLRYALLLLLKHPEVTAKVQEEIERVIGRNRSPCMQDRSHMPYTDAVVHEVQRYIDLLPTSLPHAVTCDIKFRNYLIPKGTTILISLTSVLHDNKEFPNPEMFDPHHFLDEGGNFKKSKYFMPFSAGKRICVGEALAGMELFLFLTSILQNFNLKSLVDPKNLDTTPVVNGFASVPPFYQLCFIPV
Cav32 inh = inhibitors of human Cav3.2 T-type calcium channel. O95180. Cav3.2-expressing cells, Fluo-4 calcium fluorescence FDSS; active compounds read low. B-score at 10 µM. 4% of 100,000 active. AID 449739;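 active means single-dose well whose peak fluorescence ratio is a statistical outlier from its plate by either plate-standardised score or position-corrected B-score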
CYP2C19 inhib = inhibitors of human CYP2C19; P33261; inhibition, % at 5 µM; 21% of 96,000 active; AID 778; CYP2C19 Supersomes, luciferin-H EGE luminescence, 30 min;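 active means CYP2C19 inhibition above a set limit at 5 µM in the primary screen, cut at about 50% in these data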;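 further: plate controls were negative control wells for no effect and 2.5 mM tranylcypromine positive control for full effect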
CYP2C9 act = CYP2C9 (human) activation. recombinant CYP2C9, luciferin-H conversion, luminescence; active compounds read high; factor 1 = untreated enzyme, 0 = blocked. activation factor at 5 µM. 1.4% of 96,000 active. P11712;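 active means activation factor of 2 or more for CYP2C9 at a 5 µM dose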;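 further: 0 = sulfaphenazole-blocked wells and 1 = vehicle-only wells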
CYP2C19 act = cytochrome P450 2C19 (human) activation | P33261 | 96,000 tested, under 10 active | activation factor at 5 µM | AID 1025 | recombinant CYP2C19, luciferin-H EGE luminescence; active compounds read high; 0 = fully inhibited enzyme, 1 = untreated enzyme;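 active means activation factor of at least 2 at 5 µM in the primary screen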;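 further: 0 = wells with 2.5 mM tranylcypromine and 1 = vehicle-only wells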
* hit, by the source's call; · = no result given. Sampled rows, rich in hits. Any-hit rate of the full collection: about 27%.

SMILES | CYP2C9 inhib | Cav32 inh | CYP2C19 inhib | CYP2C9 act | CYP2C19 act
C=CCOn1c(C)c(C(C)=O)c2c3nonc3ccc21 | · | 0.047 | · | · | ·
Nc1nc(-c2ccc(Cl)cc2Cl)cn1N | 9 | 0.28 | 20 | 0.9 | 0.8
O=C(CCC(=O)c1cccs1)OCC(=O)N1CCN(S(=O)(=O)c2ccccc2)CC1 | 13 | 0.21 | 1 | 0.9 | 1
COc1ccc(C)cc1NC(=O)CN1CCN(S(=O)(=O)c2ccc(C(C)C)cc2)CC1 | 88* | -1.1 | 86* | 0.1 | 0.1
O=c1cc(N2CCc3ccccc32)[nH]c(=O)n1Cc1ccc(F)cc1 | 14 | · | 11 | 0.9 | 0.9
COC(=O)C1=NN(c2ccccc2)C2(S1)S/C(=C\c1ccccc1)C(=O)N2c1ccccc1 (stereo not drawn) | 54* | -1 | 88* | 0.5 | 0.1
Cc1ccc(C)c(N(CC(=O)NCCC2=CCCCC2)S(C)(=O)=O)c1 | 36 | -1.3 | 31 | 0.6 | 0.7
CCOC(=O)C1CCN(CC(O)COc2ccc(C(C)(C)CC)cc2)CC1 (stereo not drawn) | 16 | -1.5 | 22 | 0.8 | 0.8
CCC(=O)Nc1cccc(-n2nnnc2SCC(=O)NCc2ccco2)c1 | -132 | 0.96 | 58* | 2.3* | 0.4
Cc1cc(N2CCCCC2)n2ncc(-c3ccccc3)c2n1 | -46 | 0.74 | -10 | 1.5 | 1.1
CN(CC(=O)NC1CCCCCCC1)S(=O)(=O)c1cccc2cccnc12 | -10 | -0.32 | 75* | 1.1 | 0.2
O=C(COc1ccc(Br)cc1)N1CCN(c2ccccc2)CC1 | 37 | -3.3* | 71* | 0.6 | 0.3
COCCCNc1nc2c(c(=O)[nH]c(=O)n2C)n1CCCc1ccccc1 | 39 | 1.2 | 70* | 0.6 | 0.3
COc1cc(OC)cc(-c2cc3nc(C)c(CCC(=O)NC(C)CCc4ccco4)c(C)n3n2)c1 (stereo not drawn) | 46 | -0.52 | 50 | 0.5 | 0.5
COCCNC(=O)Cn1nc(C(F)(F)F)c(Br)c1C | 52* | -1.9 | 35 | 0.5 | 0.6
Nc1nc(SCC(=O)N2CCCc3ccccc32)[nH]c(=O)c1-c1ccccc1 | 51* | 0.0022 | 46 | 0.5 | 0.5
CC(C)NC(=O)Cn1nnc(-c2ccc(Cl)cc2)n1 | 3 | · | 25 | 1 | 0.8
COCCNC(=O)c1cc(-c2ccccc2)nn1CC1CC(c2cccnc2)=NO1 (stereo not drawn) | · | -0.0053 | · | · | ·
CS(=O)(=O)N1CCN(C(=O)c2ccc(F)cc2)CC1 | -24 | 1.8 | -8 | 1.2 | 1.1
O=C(C1CCN(S(=O)(=O)N2CCOCC2)CC1)N1CCN(c2ccccc2)CC1 | -14 | 0.99 | -10 | 1.1 | 1.1
O=C(Nc1ccc2c(c1)CCC2)C1COc2ccccc2O1 (stereo not drawn) | -1 | -3.2 | 95* | 1 | 0
c1ccc(-c2n[nH]c(-c3ccccn3)n2)cc1 | 5 | -4.8 | -4 | 0.9 | 1
Cc1cccc(C)c1NC(=O)c1ccc(-c2ccc(Cl)cc2Cl)o1 | 24 | -4.8* | -1 | 0.8 | 1
O=C(N/N=C/c1ccc(Sc2ccccn2)o1)c1cc2ccccc2cc1O | 88* | -5* | 98* | 0.1 | 0
COC(=O)c1ccc2c(=O)[nH]c(CN3c4ccccc4CC3C)nc2c1 (stereo not drawn) | 82* | 0.54 | 22 | 0.2 | 0.8
SMILES | CYP2C9 inhib | Cav32 inh | CYP2C19 inhib | CYP2C9 act | CYP2C19 act
Cc1cc(C(=O)N(C)CC(=O)Nc2ccccc2C(F)(F)F)c(C)o1 | -2 | -0.084 | 37 | 1 | 0.6
Cc1cc(C)c(NC(=O)CSc2nnc(SCC(=O)Nc3c(C)cc(C)cc3C)n2N)c(C)c1 | 15 | 0.31 | 68* | 0.9 | 0.3
CCN1CCN(c2nc3c(C)cccn3c(=O)c2/C=C(\C#N)S(=O)(=O)c2ccccc2)CC1 | 90* | 2.7 | 27 | 0.1 | 0.7
Cc1ccc2nc(-c3ccc(NC(=O)CSc4ccccc4)cc3)[nH]c2c1 | 59* | -1.5 | 35 | 0.4 | 0.7
O=[N+]([O-])c1cc(/C=N/OCc2c(Cl)cccc2Cl)ccc1N1CCOCC1 | 37 | -1.4 | 7 | 0.6 | 0.9
O=C(CSc1ccc2nnc(-c3ccncc3)n2n1)N1CCc2ccccc21 | 50* | · | -6 | 0.5 | 1.1
COc1ccc(C(=O)c2coc3ccc(O)c(CN(C)C)c23)cc1 | 6 | -0.034 | 25 | 0.9 | 0.7
CC(Nc1ccccc1)C(=O)Nc1ccc(F)cc1 (stereo not drawn) | 27 | 0.77 | 35 | 0.7 | 0.7
Cc1ccc(C(=O)ONc2ccc(N=O)cc2)cc1 | 93* | 0.31 | -4 | 0.1 | 1
CCn1c(=O)cc(OCC(=O)Nc2ccc(C)cn2)c2ccccc21 | 25 | -0.53 | 17 | 0.7 | 0.8
COC(=O)C1=C(C)N(C)C(=O)/C1=C\c1cccs1 | · | 1.4 | · | · | ·
CCOc1ccc(N(CC(=O)NCc2ccccc2)S(C)(=O)=O)cc1 | 40 | -0.45 | 50* | 0.6 | 0.5
Cc1ccccc1OCCNC(=O)c1ccccc1Sc1ccccc1C#N | 30 | -5.5* | 50 | 0.7 | 0.5
NC(=O)NC(=O)COC(=O)CCCc1c[nH]c2ccccc12 | 0 | · | 34 | 1 | 0.7
O=C(N/N=C/C=C/c1ccccc1)c1cccc(Br)c1 | -26 | -1.2 | -18 | 1.3 | 1.2
CC1CCC(NC(=O)C2CCN(C(=O)NC3CCCCC3)CC2)CC1 (stereo not drawn) | -18 | 0.43 | -17 | 1.2 | 1.2
CC(C)Cn1c(SCc2nnc(-c3cccs3)o2)nc(O)cc1=O | 75* | -0.2 | 24 | 0.3 | 0.8
CC(=Nc1ccccc1)Nc1ccccc1 | -9 | 0.77 | 79* | 1.1 | 0.2
CCCSc1nc(C)nc2c1c(=O)n(C)c(=O)n2C | 7 | 0.32 | 5 | 0.9 | 0.9
O=C1C(=O)N(c2cccc(Cl)c2)C(c2ccccc2[N+](=O)[O-])/C1=C(\O)c1ccccc1 (stereo not drawn) | 86* | -2.4 | 10 | 0.1 | 0.9
C[C@H](NC(=O)c1nc[nH]c1C(=O)NC1CCN(C(=O)OC(C)(C)C)CC1)C(=O)OCc1ccccc1 | · | 0.62 | · | · | ·
O=C(CN1C(=O)c2ccccc2C1=O)Nc1cccc2cccnc12 | -3 | -11* | -13 | 1 | 1.1
COc1cc(CN2CCC(C(=O)N3CCCC(C)C3)CC2)cc(Br)c1O (stereo not drawn) | -11 | · | -8 | 1.1 | 1.1
Cc1ccc(-c2csc(N(CCc3ccccc3)C(=O)COc3ccccc3)n2)cc1 | 98* | -1.8 | 62* | 0 | 0.4
CCCSc1ncc(Cl)c(C(=O)Nc2ccc(S(=O)(=O)N3CC(C)OC(C)C3)cc2)n1 (stereo not drawn) | 86* | 1.7 | 54* | 0.1 | 0.5
Cn1c(SCC(=O)c2ccccc2)nnc1-c1ccco1 | · | 0.93 | · | · | ·
Cc1ccc(-n2c(=O)[nH]c3cc(C(=O)NC4CCN(Cc5ccccc5)CC4)ccc3c2=O)cc1 | 2 | 0.05 | 4 | 1 | 1
O=C(c1ccco1)N1CCN(C(c2cccs2)c2nnnn2C2CCCCC2)CC1 (stereo not drawn) | 68* | 0.34 | 45 | 0.3 | 0.5
CC(=O)OC1c2ccccc2C(=O)N1Cc1ccccc1Cl (stereo not drawn) | -18 | 0.07 | 99* | 1.2 | 0
O=C(O)c1n[nH]c2c1CCCCC2 | 16 | -0.043 | 4 | 0.8 | 1

High-throughput results from PubChem.
